{"source": "PubChem BioAssay AID588852", "about": "(The Scripps Research Institute Molecular Screening Center, 2011)", "note": "Among all 360,000 compounds or so, about 4,600 (1.3%) were called active.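 The calls were made as follows: active = percent inhibition above its own plate's cutoff, namely the mean of that plate's compound wells plus 3 SD; inactive = the rest.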 Many of the other results were omitted from the sample, so actives are more common in it than they were.", "data": [{"molecular_target": "Muscarinic acetylcholine receptor M1 (Homo sapiens) (UniProt P11229)", "sequence (P11229 whole entry, looked up)": "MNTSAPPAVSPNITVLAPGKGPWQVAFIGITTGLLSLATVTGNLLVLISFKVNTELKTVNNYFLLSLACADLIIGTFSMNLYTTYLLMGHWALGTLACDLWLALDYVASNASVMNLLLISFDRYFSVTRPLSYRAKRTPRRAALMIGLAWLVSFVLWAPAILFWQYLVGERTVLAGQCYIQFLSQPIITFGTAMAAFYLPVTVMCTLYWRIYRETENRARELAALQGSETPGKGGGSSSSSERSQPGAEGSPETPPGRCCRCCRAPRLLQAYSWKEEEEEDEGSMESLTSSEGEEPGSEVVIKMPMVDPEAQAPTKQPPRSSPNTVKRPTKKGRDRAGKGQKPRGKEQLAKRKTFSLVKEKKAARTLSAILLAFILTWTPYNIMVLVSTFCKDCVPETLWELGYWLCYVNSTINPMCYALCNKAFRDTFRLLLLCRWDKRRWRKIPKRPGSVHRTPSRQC", "experiment": "human M1 muscarinic receptor antagonists, primary screen, CHO-K1 cells, Fluo-8 calcium fluorescence, 1536-well (AID 588852);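 also: peak over basal fluorescence ratio during 140 s after agonist addition; 0% = ACh EC80 plus DMSO and 100% = DMSO alone without agonist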", "conditions": "CHO-K1 hM1, Fluo-8 calcium fluorescence, ACh EC80 antagonist; at 3 µM; stronger effect = higher value", "values": [{"smiles": "COc1cccc(OC)c1C(=O)N1CCN(Cc2ccccc2F)CC1", "inhibition": "-1.36% (inactive)"}, {"smiles": "Cc1ccc2c(Cl)c(C(=O)NCCCn3ccnc3)sc2c1", "inhibition": "-10.2% (inactive)"}, {"smiles": "CCCCc1nc2ccc(F)cc2cc1C", "inhibition": "-6.44% (inactive)"}, {"smiles": "CCN(CCCNC(=O)c1ccc2c(c1)NC(=O)CN2C)c1cccc(C)c1", "inhibition": "8.18% (inactive)"}, {"smiles": "CC1=C(C(=O)N(C(C)C)C(C)C)CC(CC(=O)NCCCCc2ccccc2)C(=O)N1CCC1=CCCCC1", "note": "(stereo not drawn)", "inhibition": "-20.5% (inactive)"}, {"smiles": "COc1cccc(NC(=O)Nc2nnc(N3CCCCC3C)s2)c1", "note": "(stereo not drawn)", "inhibition": "-9.08% (inactive)"}, {"smiles": "COc1ccc(N2CCN(C(=O)COc3ccc4c(C)cc(=O)oc4c3)CC2)cc1", "inhibition": "-5.75% (inactive)"}, {"smiles": "O=C(COc1ccc(Cl)cc1)NC(=S)Nc1ccccc1N1CCOCC1", "inhibition": "1.11% (inactive)"}, {"smiles": "CN(C)C(=O)c1cccc(-c2cnc3sc(NCc4ccc5c(c4)OCO5)nn23)c1", "inhibition": "-4.01% (inactive)"}, {"smiles": "CC(C)N1CCC(N2CCN(Cc3cccnc3)CC2CCO)CC1", "note": "(stereo not drawn)", "inhibition": "-8.8% (inactive)"}, {"smiles": "O=Cc1cn(CCOc2ccc(F)cc2)c2ccccc12", "inhibition": "7.49% (inactive)"}, {"smiles": "O=S1(=O)C[C@@H](N2CCN(CCO)CC2)[C@H](COCc2ccccc2)N1", "inhibition": "8.79% (inactive)"}, {"smiles": "O=C(CN1C(=O)/C(=C\\c2ccc(C(F)(F)F)cc2)Sc2ccccc21)NCc1ccco1", "inhibition": "13.9% (inactive)"}, {"smiles": "COc1ccc(C(C)(O)c2nc(-c3cc(F)cc(F)c3)cs2)cc1", "note": "(stereo not drawn)", "inhibition": "-4.19% (inactive)"}, {"smiles": "CCCCn1nnnc1C(c1cccc(OC)c1OC)N1CCN(C/C=C/c2ccccc2)CC1", "note": "(stereo not drawn)", "inhibition": "34.7% (inactive)"}, {"smiles": "Cc1cc2nc(-c3ccco3)c(Cc3cccc(F)c3)n2c(C)c1Br", "inhibition": "-9.48% (inactive)"}, {"smiles": "COc1ccc(S(=O)(=O)NC(C)C(=O)NCc2ccncc2)cc1Cl", "note": "(stereo not drawn)", "inhibition": "25.1% (active)"}, {"smiles": "O=C(COc1ccccc1)Nc1nonc1NC(=O)COc1ccccc1", "inhibition": "3.1% (inactive)"}, {"smiles": "COc1ccc(S(=O)(=O)NCCCCOc2ccc(Cl)cc2)cc1", "inhibition": "32.6% (active)"}, {"smiles": "CC1CCCC(C)N1C(=O)COC(=O)COc1ccccc1C#N", "note": "(stereo not drawn)", "inhibition": "-15.1% (inactive)"}, {"smiles": "COc1ccc(CCNc2ncnc3nc[nH]c23)cc1OC", "inhibition": "5.06% (inactive)"}, {"smiles": "O=C(NCc1cccnc1)c1nc(-c2cccs2)no1", "inhibition": "-2.8% (inactive)"}, {"smiles": "COC(=O)c1ccc(COC(=O)c2cnc(Cl)c(Cl)c2)cc1", "inhibition": "-11.6% (inactive)"}, {"smiles": "O=C(Oc1ccc(-c2nnco2)cc1)c1ccc(F)c(S(=O)(=O)N2CCOCC2)c1", "inhibition": "38.5% (active)"}, {"smiles": "CC(=O)c1cccc(NC(=O)C2CCN(C(=O)c3ccccc3Cl)CC2)c1", "inhibition": "-5.19% (inactive)"}, {"smiles": "CCCNC(=O)C1(C)CCN(Cc2csc(-c3ccc(Cl)cc3)n2)C1", "note": "(stereo not drawn)", "inhibition": "15.8% (inactive)"}, {"smiles": "Oc1cccc2cc(-c3ccncc3)cnc12", "inhibition": "-21.3% (inactive)"}, {"smiles": "CN(C)CCOc1cccc(Br)c1", "inhibition": "17.3% (inactive)"}, {"smiles": "O=C(CSc1nc(=O)n2ccccc2n1)Nc1ccc2c(c1)OCCO2", "inhibition": "35.3% (active)"}, {"smiles": "O=C(COC(=O)c1cc(S(=O)(=O)N2CCOCC2)ccc1F)NC1CC1", "inhibition": "-2.77% (inactive)"}, {"smiles": "O=S1(=O)CCN(Cc2ccccc2)CC1", "inhibition": "-8.4% (inactive)"}, {"smiles": "CC(NC(=O)c1ccccc1SCC(=O)N1CCCC1)c1ccccc1", "note": "(stereo not drawn)", "inhibition": "-16.6% (inactive)"}, {"smiles": "O=C(CSCc1ccc(Br)cc1)Nc1ccc(S(=O)(=O)N2CCCCCC2)cc1", "inhibition": "4.8% (inactive)"}, {"smiles": "CNC[C@H]1OCc2cnnn2CCCC(=O)N([C@H](C)CO)C[C@@H]1C", "inhibition": "-31.6% (inactive)"}, {"smiles": "C/C(=N\\NC(=S)NCc1ccccc1)C1CCCCC1", "inhibition": "-9.74% (inactive)"}, {"smiles": "Clc1cccc(Cl)c1Cn1nnc(-c2cccs2)n1", "inhibition": "-2.1% (inactive)"}, {"smiles": "CC1=NC2(CCCc3c2no[n+]3[O-])N(O)C1(C)C", "note": "(stereo not drawn)", "inhibition": "0.36% (inactive)"}, {"smiles": "Nc1nnc(SCC(=O)Nc2ccc3nc(SCC(=O)Nc4ccccc4)sc3c2)s1", "inhibition": "30.3% (active)"}, {"smiles": "CN(C)c1ccc(/C=C2\\NC(=S)N(Cc3ccccc3)C2=O)cc1", "inhibition": "68.3% (active)"}, {"smiles": "CCNC(=S)N(CCN(CC)CC)Cc1cc2cc3c(cc2[nH]c1=O)OCCO3", "inhibition": "-13% (inactive)"}, {"smiles": "CC(=O)N1C[C@@H](CO)[C@@H](N(C)C(=O)c2ccco2)C[C@H]1c1ccccc1", "inhibition": "30.9% (inactive)"}, {"smiles": "Cc1cc2cc(CNC(=O)c3ccc(S(=O)(=O)N4CCOCC4)cc3)ccc2[nH]1", "inhibition": "59.4% (active)"}, {"smiles": "O=C(Nc1ccc2c(c1)OCCO2)C(C1CC1)N1CCC(Cc2ccccc2)CC1", "note": "(stereo not drawn)", "inhibition": "34.6% (inactive)"}, {"smiles": "CCOc1ccc(C(=O)Nc2ccc(S(=O)(=O)Nc3cc(C)on3)cc2)cc1", "inhibition": "0.49% (inactive)"}, {"smiles": "Cc1ccn2c(=O)c(C(=O)NCCC3=CCCCC3)c(O)nc2c1", "inhibition": "-8.96% (inactive)"}, {"smiles": "CN(C)C(=O)c1cccc(-c2cnc3c(NC=O)cc(-c4ccc(F)cc4)cn23)c1", "inhibition": "-4.58% (inactive)"}, {"smiles": "CCOc1ccc(CCN2C(=S)N([C@@H](CC(C)C)CN3CCC[C@@H]3CN3C(=S)NC[C@@H]3Cc3ccc(O)cc3)C[C@@H]2CC(C)C)cc1", "inhibition": "5.64% (inactive)"}, {"smiles": "CNS(=O)(=O)c1cnccc1N1CCN(c2cccc(C)c2)CC1", "inhibition": "-21.3% (inactive)"}, {"smiles": "CC(C)C1Nc2c(C(=O)O)cccc2C(Nc2ccccc2C(=O)O)C1(C)C", "note": "(stereo not drawn)", "inhibition": "2.52% (inactive)"}, {"smiles": "COC(=O)c1ccc(NC(=O)CSc2nnc(C3CC3)n2C)cc1", "inhibition": "-9.89% (inactive)"}, {"smiles": "Cc1nnc(NC2=NCCCCC2)o1", "inhibition": "4.98% (inactive)"}, {"smiles": "O=C(CC(O)(C(F)(F)F)C(F)(F)F)Nc1ccc(Cl)c(Cl)c1", "inhibition": "41.1% (active)"}, {"smiles": "COc1ccc(-c2cc(C(=O)N(C)Cc3ccc(OC)c(OC)c3OC)c3ccccc3n2)cc1OC", "inhibition": "41.5% (active)"}, {"smiles": "CC(=O)Nc1ccc(OC(=O)COc2ccc(Br)cc2)cc1", "inhibition": "1.05% (inactive)"}, {"smiles": "C[C@@H](CN1CCC[C@H]1CN1C(N)=NC[C@@H]1Cc1ccccc1)N1C[C@@H](Cc2ccccc2)N(CCCC2CCCC2)C1=N", "inhibition": "93.1% (active)"}, {"smiles": "CCOC(=O)N1CCN(Cc2nnc(-c3ccccc3Cl)o2)CC1", "inhibition": "-15.1% (inactive)"}, {"smiles": "CSc1ccc(CNC(=O)C2(C)CCCN2C)cc1", "note": "(stereo not drawn)", "inhibition": "-11.7% (inactive)"}, {"smiles": "CCN(CC(=O)Nc1ccc(S(=O)(=O)N2CCCC2)cc1)CC(=O)Nc1cccc(OC)c1", "inhibition": "-10.7% (inactive)"}, {"smiles": "N=c1c2c3c(sc2ncn1CCCN1CCOCC1)CCCCC3", "inhibition": "1.24% (inactive)"}, {"smiles": "O=C(O)CC/C(=N\\NC(=O)c1ccc(F)cc1)c1ccc(Br)cc1", "inhibition": "-10.2% (inactive)"}, {"smiles": "COc1ccc(CC(=O)Nc2ccccc2NC(=O)c2ccco2)cc1OC", "inhibition": "-6.85% (inactive)"}, {"smiles": "CCn1c(C(C)C)n[nH]c1=S", "inhibition": "-7.45% (inactive)"}, {"smiles": "CC(C)(c1ccccc1)c1ccc(OCCN2CCCC2)cc1", "inhibition": "8.05% (inactive)"}, {"smiles": "O=C(CC[C@H]1O[C@@H](n2ccc(=O)[nH]c2=O)[C@H](O)[C@@H]1O)N[C@H](Cc1ccccc1)C(=O)NCc1ccco1", "inhibition": "-4.88% (inactive)"}, {"smiles": "CC1(C)Cc2c(cnn2-c2cccc(F)c2)C(NC(=O)c2cc[n+]([O-])cc2)C1", "note": "(stereo not drawn)", "inhibition": "9.23% (inactive)"}, {"smiles": "CC#CC[N+](C)(C)CCCCCC", "inhibition": "-12.7% (inactive)"}, {"smiles": "CC(C)c1ccc(N2CC(C(=O)Nc3nccs3)CC2=O)cc1", "note": "(stereo not drawn)", "inhibition": "12.6% (inactive)"}, {"smiles": "COCCn1c(SCC(=O)Nc2cc(OC)ccc2OC)nc2c(c1=O)SC(C)C2", "note": "(stereo not drawn)", "inhibition": "-11.7% (inactive)"}, {"smiles": "CC(C)c1nc2sc3c(c2c(=O)n1N)CC(C)(C)OC3", "inhibition": "-0.09% (inactive)"}, {"smiles": "COc1cc(S(=O)(=O)N(Cc2cccs2)C2CC2)ccc1-n1cnnn1", "inhibition": "-5.47% (inactive)"}, {"smiles": "COc1ccc(NC(=O)C(CC(C)C)NC(=O)C2CCC(C)CC2)cc1", "note": "(stereo not drawn)", "inhibition": "0.68% (inactive)"}, {"smiles": "CC(=O)c1ccc(NC(=O)CSc2nc3ccccc3c(=O)n2CCCN2CCOCC2)cc1", "inhibition": "1.86% (inactive)"}, {"smiles": "CN(CC#CCC(c1ccccc1)c1ccccc1)C(C)(C)C", "inhibition": "94.5% (active)"}, {"smiles": "Cc1ccc(S(=O)(=O)c2nc(NCCCn3ccnc3)sc2Cl)cc1", "inhibition": "29.2% (active)"}, {"smiles": "Cc1c2cnn(CC(=O)NCc3ccccn3)c(=O)c2c(C)n1Cc1ccc(Cl)cc1", "inhibition": "-7.49% (inactive)"}, {"smiles": "CCCC(=O)N1CCC1(C)C(=O)NCc1ccc(SC)cc1", "note": "(stereo not drawn)", "inhibition": "-8.63% (inactive)"}, {"smiles": "CN(C)CCCO/N=C(\\c1ccccc1)c1ccncc1", "inhibition": "34.6% (active)"}, {"smiles": "COc1ccc(NC(=O)N2CCC(Cc3ccccc3)CC2)cc1", "inhibition": "-2.81% (inactive)"}, {"smiles": "CC(=O)Nc1ccc(-c2csc(NC(=O)Nc3ccccc3)n2)cc1", "inhibition": "38.3% (active)"}, {"smiles": "CN(Cc1ccccc1)C(=O)c1ccc(COc2ccccc2)cc1", "inhibition": "-0.5% (inactive)"}, {"smiles": "CC1=C(C(=O)N2CCOCC2)CC(CC(=O)NCc2cccs2)C(=O)N1CCCN1CCCC1=O", "note": "(stereo not drawn)", "inhibition": "4.82% (inactive)"}, {"smiles": "COc1ccc(C(O)(C2CCCCC2)C(CN2CCCC2)c2ccccc2)cc1", "note": "(stereo not drawn)", "inhibition": "10.3% (inactive)"}, {"smiles": "CSCCC(NC(=O)c1ccccc1)C(=O)N1CCCCCCC1", "note": "(stereo not drawn)", "inhibition": "-10.3% (inactive)"}, {"smiles": "CCc1nc2c(OCc3ccc(Cl)cc3Cl)cccn2c1N(C)C(=O)C(C)C", "inhibition": "2.38% (inactive)"}, {"smiles": "Cc1ccc(-c2cnc(C(O)c3cc(Cl)cc(Cl)c3)[nH]2)cc1", "note": "(stereo not drawn)", "inhibition": "10.3% (inactive)"}, {"smiles": "Cc1nc(-c2nnc(SCC(=O)Nc3cc(C(F)(F)F)cc(C(F)(F)F)c3)n2C)cs1", "inhibition": "-3.69% (inactive)"}, {"smiles": "CN1/C(=c2/s/c(=C3/C(=O)N(c4ccccc4)NC3=Nc3ccccc3)n(C)c2=O)C(C)(C)c2ccccc21", "inhibition": "12.2% (inactive)"}, {"smiles": "Cc1cc(=O)oc2c3c(cc(OCC(=O)NCC(O)c4ccccc4)c12)OC(C)(C)CC3", "note": "(stereo not drawn)", "inhibition": "-9.2% (inactive)"}, {"smiles": "C[C@H](NC(=O)CC[C@H]1O[C@@H](n2ccc(=O)[nH]c2=O)[C@H](O)[C@@H]1O)c1cccc2ccccc12", "inhibition": "-22.7% (inactive)"}, {"smiles": "CC(C(=O)c1ccc(-c2ccccc2)cc1)[n+]1cccc(Br)c1", "note": "(stereo not drawn)", "inhibition": "35.1% (active)"}, {"smiles": "COC(CCN(C)C)(c1ccccc1)c1ccccc1", "inhibition": "60.4% (active)"}, {"smiles": "Cc1cccc(CSc2nnc(C)c(=O)n2N)c1", "inhibition": "-6.73% (inactive)"}, {"smiles": "COc1ccccc1C(=O)Nc1ccnn1C1CCN(C(=O)C(C)(C)C)CC1", "inhibition": "47.4% (active)"}]}]}
